Records with an inconclusive call do not appear. Calls of active or inactive are those of the source. The call rests on the fitted dose curve; in most records, active means well fitted cell-killing curve with a large enough effect in the repeat runs; inconclusive means weak or mixed curves; inactive means no such curve, though single readings can be large or run the other way.

The values below come from PubChem BioAssay (Tox21).
On the % scale 0 is the no-effect control and ±100 the full control effect; potency means the concentration at half of the fitted maximal effect.

A short description of this test: qHTS assay to identify small molecule agonists of the peroxisome proliferator-activated receptor delta (PPARd) signaling pathway - cell viability counter screen (AID 743211). Further: nearly all actives have a fitted effect of over 55% in size. Particulars: PPARd-bla HEK293H viability, CellTiter-Glo luminescence, 17 h; series mostly up to 62.6 µM; activity change, negative = cytotoxicity: at the top concentration. An excerpt: U.S. Tox21 Program National Center for Advancing Translational Sciences [NCATS] NIH Chemical Genomics Center [NCGC] U.S. Environmental Protection Agency [EPA] National Institutes of Environmental Health Sciences [NIEHS] National Toxicology Program [NTP] U.S. Food and Drug Administration [FDA] Tox21 Assay Overview: The peroxisome proliferator-activated receptors (PPARs) are lipid-activated transcription factors of the nuclear receptor superfamily with three distinct subtypes namely PPAR alpha, PPAR delta (PPARd) and PPAR gamma. All these subtypes heterodimerizes with Retinoid X receptor (RXR) and have different physiological functions. […] To identify the compounds that activate PPAR-delta signaling, GeneBLAzer PPAR delta UAS-bla HEK293H cell line (Invitrogen, Carlsbad, CA, USA) containing a beta-lactamase reporter gene under the control of an Upstream Activator Sequence (UAS) was used to screen the Tox21 compound library. The cytotoxicity of the Tox21 compound library against the PPARd-bla cell line was tested in parallel by measuring the cell viability using CellTiter-Glo assay (Promega, Madison, WI) in the same wells.
Tox21 Assay Protocol Summary: PPARd-bla cells were dispensed at 3000 cells/6uL/well in 1536-well black wall/clear bottom plates using a Multidrop Combi (Thermo Fisher Scientific, Waltham, MA) dispenser. After the assay plates were incubated at 37 C and 5% CO2 for 5 h, 23 nL of compounds dissolved in DMSO, positive controls or DMSO only was transferred to the assay plate by a Pintool station (Kalypsys, San Diego, CA). The assay plates were incubated at 37C for 17 h. After 1 uL of LiveBLAzerTM B/G FRET substrate was added using a Bioraptr Flying Reagent Dispenser (FRD) workstation (Beckman Coulter, Indianapolis, IN, USA), the plates were incubated at room temperature for 2 h, and fluorescence intensity was measured by an Envision plate reader (PerkinElmer, Shelton, CT). For cell viability readout that measures cytotoxicity, 3 ul/well of CellTiter-Glo reagent was added into the assay plates using a Bioraptr FRD. After 30 min incubation at room temperature, the luminescence intensity in the plates was measured using a ViewLux plate reader (PerkinElmer).
(In qHTS, concentration-response curves come from the screen itself.)
With `CC1=CC=C(C(C)C)CC1`, the “activity change, negative = cytotoxicity” value was -0.933% (inactive).

On to `CC(CSC(=O)c1ccccc1)C(=O)N1C[C@@H](Sc2ccccc2)C[C@H]1C(=O)O` (stereo not given in full), for which the “activity change, negative = cytotoxicity” value is 0.469% [at 29.1 µM] (inactive). `O=P(O)(OCc1ccccc1)OCc1ccccc1`: the “activity change, negative = cytotoxicity” value was 7.22% (inactive). On to `CC(=O)[O][Al][O]C(C)=O`, for which the “activity change, negative = cytotoxicity” value is 2.76% (inactive). For `CCN(CC)CCNc1ccc(CNC=O)c2sc3ccc(OC)cc3c(=O)c12`, the Potency was 30.9 µM (active). Regarding `COC(=O)c1ccc(I)cc1S(=O)(=O)NC(=O)Nc1nc(C)nc(OC)n1`, the “activity change, negative = cytotoxicity” value is 4.32% (inactive).

For `CC(CC=O)c1ccccc1` (stereo not given), the “activity change, negative = cytotoxicity” value was 2.61% (inactive). Same read-out and setting: the figure for `O=[N+]([O-])c1ccc2[nH]ncc2c1` is 0.567% (inactive); for `COc1ccc(C)cc1[N+](=O)[O-]` it is 9.25% [at 81.1 µM] (inactive).

On to `NC(N)=NCCC[C@H](N)C(=O)O`, for which the activity change, negative = cytotoxicity is 1.87% [at 5.95 µM] (inactive). Regarding `OC(C#CCN1CCCC1)(c1ccccc1)c1ccccc1`, the “activity change, negative = cytotoxicity” value is 1.36% (inactive). Regarding `CC(C)(C)Cl`, the “activity change, negative = cytotoxicity” value was 2.87% [at 81.1 µM] (inactive).

As to `COc1ccnc(CS(=O)c2nc3ccc(OC(F)F)cc3[nH]2)c1OC` (stereo not given), the “activity change, negative = cytotoxicity” value is -8.05% (inactive).

Regarding `CN(C)c1ccc(/C=C/c2ccc([N+](=O)[O-])cc2)cc1`, the activity change, negative = cytotoxicity is -8.61% [at 5.95 µM] (inactive).

Turning to `CCCCCCc1ccc(-c2ccc(C#N)cc2)cc1`, the “activity change, negative = cytotoxicity” value is 3% (inactive).

Consider `COc1cc(Cl)c(OC)cc1N`, for which the “activity change, negative = cytotoxicity” value was 2.04% (inactive). On the same count and under the same terms, the figure for `C[C@H]1C[C@H]2[C@@H]3CCC4=CC(=O)C=C[C@]4(C)[C@@]3(Cl)[C@@H](O)C[C@]2(C)[C@@]1(O)C(=O)CO` is -0.597% (inactive); for `CC[N+]1(CC)CCC(=C(c2ccccc2)c2ccccc2)C1C` (stereo not given) it is -3.88% (inactive); for `O=C1c2ccccc2S(=O)(=O)N1CCCCN1CCN(c2ncccn2)CC1` it is -7.08% (inactive). The same measure, in the same setting: the figure for `CCOC(=O)Cc1cccc2ccccc12` is 8.84% (inactive); for `Nc1cc(C(=O)O)c(O)c(S(=O)(=O)O)c1` it is 5.99% (inactive); for `CC(=O)[O][Al]` it is 7.23% [at 81.1 µM] (inactive).

With `COc1ccc(C(=O)c2ccc(OC)cc2O)c(O)c1`, the “activity change, negative = cytotoxicity” value is -18.4% [at 81.1 µM] (inactive).

For the compound `CC(C)(O)c1ccc(CNC(=O)c2cccnc2Oc2ccc(F)cc2)cc1`, the “activity change, negative = cytotoxicity” value was -12.5% (inactive).

`CCCCCCOC(=O)NC(=N)c1ccc(NCc2nc3cc(C(=O)N(CCC(=O)OCC)c4ccccn4)ccc3n2C)cc1`: the Potency is 21.1 µM (active). `CCOC(=O)C(F)(F)F`: the “activity change, negative = cytotoxicity” value was -1.88% (inactive). The same measure, in the same setting: the figure for `CCn1cc(C(=O)O)c(=O)c2cnc(N3CCNCC3)nc21` is 4.32% (inactive).

Turning to `CCOC(=O)NCCOc1ccc(Oc2ccccc2)cc1`, the “activity change, negative = cytotoxicity” value is -3.43% (inactive). Consider `C=C(C)C(=O)OCCO`, for which the “activity change, negative = cytotoxicity” value was -9.3% [at 81.1 µM] (inactive). As for `Cc1oc(-c2ccccc2)nc1CCOc1cccc2c1ccn2CCC(=O)O`, the “activity change, negative = cytotoxicity” value is -0.0281% (inactive). Regarding `CCOc1ccc(O)cc1`, the “activity change, negative = cytotoxicity” value was 11.3% (inactive). As for `CCCCCCCCCCCCCCOS(=O)(=O)O`, the Potency is 43.6 µM (active). Take `OCCN1CCN(CCCN2c3ccccc3C=Cc3ccccc32)CC1`: the “activity change, negative = cytotoxicity” value is -13.5% (inactive).

With `C[Si](C)(CCCN)O[Si](C)(C)CCCN`, the “activity change, negative = cytotoxicity” value was -18.2% (inactive). As to `O=C(O)c1ccc(-n2nc(-c3ccccc3O)nc2-c2ccccc2O)cc1`, the “activity change, negative = cytotoxicity” value was -16.7% (inactive). In the case of `O=C(O)c1ccco1`, the “activity change, negative = cytotoxicity” value was 9.81% (inactive).

Take `CCOCC(O)COc1ccc(NC(=O)CC[S+](C)C)cc1` (stereo not given): the “activity change, negative = cytotoxicity” value is 2.67% (inactive).

`Cc1ncc(CO)c(C=O)c1O`: the “activity change, negative = cytotoxicity” value is 1.99% (inactive). As to `Nc1ccccc1S(=O)(=O)c1ccccc1`, the “activity change, negative = cytotoxicity” value is -8.1% (inactive).

As for `Clc1ccc(Cn2c(CN3CCCC3)nc3ccccc32)cc1`, the Potency is 29.8 µM (active).
